Measured values reported in PubChem BioAssay AID2685 (National Center for Advancing Translational Sciences (NCATS), 2010).
In all, about 320,000 compounds went through this assay and about 2,100 (0.66%) were called active. About 53% were inconclusive and are not listed. The call rests on the fitted dose curve; in most records, active means well fitted inhibition curve with a large enough effect in the signal ratio, with a control signal flat (not every such curve was filed as active); inconclusive means small, poorly fitted or top-dose-only effect, or effect the other way, or a change in a side signal; inactive means flat fitted curve, though single readings scatter; the % refers to the signal ratio. The entries come from a sample that favours actives as a whole.

Test: qHTS Assay for Lipid Storage Modulators in Drosophila S3 Cells;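 on cell number change: cells counted by Cell Tracker Red CMTPX staining in the red channel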; on lipid storage change, negative = inhibition: on the % scale 0 is the no-effect control and ±100 the full control effect
Conditions: BODIPY lipid droplet fluorescence, 18-24 h, cells fed with added oleic acid; cell number change: measured here: cell count max response; series mostly up to 46.1 µM; lipid storage change, negative = inhibition: at the top concentration
In short: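 Laser-scanning cytometry quantifies lipid droplet accumulation (500–530 nm total intensity; droplet/cell object ratio) in oleic acid-fed (400 uM added) Drosophila S3 cells treated with a concentration series. 20 uM Triacsin C defined 100% inhibition.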
Potency means the concentration at half of the fitted maximal effect.

| SMILES | lipid storage change, negative = inhibition | cell number change [%] | Potency | outcome |
| --- | --- | --- | --- | --- |
| CCCCn1c(N)c(N(CC)C(=O)c2ccccc2C(F)(F)F)c(=O)[nH]c1=O | 85.7% (inactive) | -2.38 |  |  |
| Cc1ccc(S(=O)(=O)c2nnn(-c3cccc(F)c3)c2N)cc1 | 1.42% (inactive) | -21.1 |  |  |
| CCc1cc(=O)oc2c(C)c(OCC(=O)N3CCC(C(=O)O)CC3)ccc12 |  | -9.69 |  | inactive |
| CC1(C)CC(=O)c2cc(NC(=O)c3ccccc3)c(=O)oc2C1 | 3.26% (inactive) | 6.08 |  |  |
| O=C(COC(=O)C1CC2C=CC1C2)NCc1ccccc1Cl (centres undefined) | 10.6% (inactive) | 9.83 |  |  |
| O=C(Cn1cc([N+](=O)[O-])cn1)Nc1nccs1 | 3.37% (inactive) | 10.2 |  |  |
| O=C(Nc1nncs1)c1ccccc1Br |  | 9.55 | 32.6 µM (active) |  |
| CCN1C(=O)[C@H]2[C@@H](c3ccc(C)cc3)N3C(=O)N(c4ccc(C(F)(F)F)cc4)C(=O)[C@@]3(CC(C)C)[C@H]2C1=O |  | 11.1 | 18.4 µM (active) |  |
| O=C(NC12CC3CC(CC(C3)C1)C2)c1cnccn1 |  | 3.24 |  | inactive |
| COc1ccc(CNC(=O)c2ccc3c(c2)NC(=O)C(C)S3)cc1 (centres undefined) | -0.216% (inactive) | -2.51 |  |  |
| Cc1cccc(NC(=O)CN2C(=O)N/C(=C\c3ccc(-c4cccc(C(=O)O)c4)o3)C2=O)c1 | 0.48% (inactive) | -0.725 |  |  |
| O=C(COC(=O)COc1ccc2c(c1)CCC2)Nc1ccccc1 | 3.22% (inactive) | -5.42 |  |  |
| COc1ccc(CCNC(=O)/C=C/c2ccc(OC)c(S(=O)(=O)N3CCOCC3)c2)cc1 | -3.03% (inactive) | 7.46 |  |  |
| CCOC(=O)c1nc(Nc2ccc(C(C)=O)cc2)c2ccccc2n1 | -4.14% (inactive) | -13.6 |  |  |
| O=C(Nc1nccs1)c1ccccc1Br | 8.98% (inactive) | 3.63 |  |  |
| Cc1nc([N+](=O)[O-])cn1-c1ccc(N)cc1 | -3.85% (inactive) | -2.93 |  |  |
| O=C(NC(CCl)c1ccccc1)c1ccc(Cl)cc1 (centres undefined) | 1.15% (inactive) | 13.4 |  |  |
| Nc1cccc(C#Cc2ccc3c(=O)c4ccccc4oc3c2)c1 |  | -4.2 |  | inactive |
| CCOC(=O)CSc1nc(Cc2ccccc2)nc2ccccc12 | 0.223% (inactive) |  |  |  |
| O=C(NCCOc1nc(N2CCCCC2)nc(N2CCOCC2)n1)Nc1ccccc1 |  | -5.19 | 0.731 µM (active) |  |
| NNC(=O)CC(=O)NC1(Cc2ccc(O)cc2)CCCCC1 | 21.8% (inactive) | 4.44 |  |  |
| COc1ccc(C2C(C(=O)c3ccco3)=C(O)C(=O)N2CC2CCCO2)c(OC)c1 (centres undefined) | -8.33% (inactive) | -0.87 |  |  |
| Cc1ccc(C(=O)Nc2ccccc2C(=O)NC(Cc2c[nH]c3ccccc23)C(=O)O)cc1 (centres undefined) | -2.03% (inactive) | 14.2 |  |  |

| SMILES | lipid storage change, negative = inhibition | cell number change [%] | Potency | outcome |
| --- | --- | --- | --- | --- |
| O=c1oc(-c2cccs2)nc2sc3c(c12)CCC3 | -1.18% (inactive) | 1.06 |  |  |
| CCOC(=O)Cc1csc(NC(=S)NC(=O)c2ccc(C)cc2)n1 | 8.49% (inactive) | 12.7 |  |  |
| CC1CCCC(NC(=O)COC(=O)c2cccs2)C1C (centres undefined) | 2.84% (inactive) | 0.184 |  |  |
| CCN(CC)S(=O)(=O)c1c(OC)cc(C)c(Cl)c1C | -25% (inactive) | 8.74 |  |  |
| CCc1ccc2oc(-c3ccc(NC(C)=O)cc3)nc2c1 |  |  | 11.6 µM (active) |  |
| O=S(=O)(/N=C(\c1ccccc1F)N1CCCCC1)c1ccccc1 | -4.68% (inactive) | -0.464 |  |  |
| Cc1cc(SCC(=O)Nc2cccc(S(N)(=O)=O)c2)c(C)cc1Br |  | 15.2 |  | inactive |
| CC(=O)Nc1ccc(S(=O)(=O)Nc2nnc(C3CCCCC3)s2)cc1 |  | 6.53 | 3.66 µM (active) |  |
| COCCNC(=O)CN(C(=O)Cn1nnc2ccccc21)c1ccc(C)c(F)c1 | 9.15% (inactive) | -2.04 |  |  |
| COc1ccc(OCC(=O)NCCCn2ccnc2)cc1 | 19.8% (inactive) | 17.2 |  |  |
| COc1cccc(C(=O)NC23CC4CC(CC(C4)C2)C3)c1 | 15.8% (inactive) | 26.5 |  |  |
| Cc1cccc(NC(=O)c2ccc(NCCc3ccccc3)c([N+](=O)[O-])c2)c1 |  | 11.4 | 16.4 µM (active) |  |
| CCOC(=O)C1=C(COC(=O)c2cc(OC)c(OC)c(OC)c2)NC(=O)NC1C (centres undefined) | 4.7% (inactive) | -11.6 |  |  |
| CSc1nsc(SCC(=O)Nc2ccc(C(N)=O)cc2)n1 |  | 8.7 | 6.51 µM (active) |  |
| CCn1cc(C(=O)OC)c(=O)c2ccc(C)nc21 | -1.46% (inactive) | 4.24 |  |  |
| O=C(CN1CC(c2ccccc2)CC1=O)OCc1cccc(Br)c1 (centres undefined) | -6% (inactive) | 15.3 |  |  |
| C=CCn1c(-c2cccc(OC)c2OC)n[nH]c1=S | 16.6% [at 9.22 µM] (inactive) | 6.07 |  |  |
| Nc1[nH]nc2nc(N3CCOCC3)nc(-c3ccccc3)c12 | 0.177% (inactive) | -23.8 |  |  |
| CCC(C(=O)Nc1cccnc1)n1c(=O)[nH]c2ccccc2c1=O (centres undefined) |  | -16 | 18.4 µM (active) |  |
| Cc1cc(C)cc(C(=O)Oc2cc(C)[nH]c(=O)c2[N+](=O)[O-])c1 |  | -7.31 |  | inactive |
| N/C(=N\OC(=O)/C=C/c1ccccc1)c1ccccn1 | 2.94% (inactive) |  |  |  |
| Cc1ccc(C)c(N2CCN(C(=O)Nc3ccc4c(c3)N(C)C(=O)CS4)CC2)c1 | 6.34% (inactive) | -6.47 |  |  |
| Cc1cc(C)nc(NC(C)(C)C(=O)O)n1 | -23.2% (inactive) | 0.119 |  |  |
